Data on 40 molecules can be found in the supplement of paper PMC8726507.

The first experiment deals with Plasmodium falciparum NF54-HGL (transmission to Anopheles stephensi). Description: percentage of barcode signal found in uninfected mosquitoes (transmission-blocking activity); higher = stronger blocking of transmission to mosquito, active = 80 or more. As to conditions: 10 µM; gametocyte preincubation time 24 h; readout time post-feed 8 days. On the procedure: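 The mixture was fed to Anopheles stephensi in 96-well plates as blood meals tagged with DNA-barcoded Asaia bacteria. Eight days later, mosquitoes were classed infected or uninfected by luminescence (mean + 5 SD of unfed controls). Barcodes were quantified by Luminex MagPlex-TAG in the pooled uninfected and infected Asaia cultures, background-corrected, and the score is % of barcode signal in uninfected mosquitoes = 100*Iu/(Iu+Ii).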
`Cc1[nH]c2ccccc2c1C(c1cccs1)N1CCN(C)CC1` (stereo not given): the “percentage of barcode signal found in uninfected mosquitoes” value (“percentage of barcode signal found” below) was 43.7% (inactive).

Consider `CC(=O)NC[C@@H]1CN(c2ccc(N3CCOCC3)c(F)c2)C(=O)O1`, for which the “percentage of barcode signal found” value was 4.01% (inactive).

Regarding `COC(=O)Nc1nc2cc(C(=O)c3ccccc3)ccc2[nH]1`, the “percentage of barcode signal found” value is 42.3% (inactive).

Consider `C[C@]1(O)C[C@@H](c2nc(-c3ccc4ccc(-c5ccccc5)nc4c3)c3c(N)nccn32)C1`, for which the “percentage of barcode signal found” value was 80.6% (active).

Take `COc1ccc(OC(C)C(=O)Nc2ccc(Cl)cc2C)cc1` (stereo not given): the “percentage of barcode signal found” value is -0.09% (inactive).

Consider `O=C(Nc1nnc(-c2ccc(Cl)s2)o1)c1ccc(Cl)s1`, for which the “percentage of barcode signal found” value was 0.515% (inactive).

In the case of `Cc1nnc(NCc2cccc(Cl)c2)c2ccccc12`, the “percentage of barcode signal found” value was 34.2% (inactive).

Take `Cc1nc(-c2cccc(NCc3ccccc3)c2)[nH]c1C`: the “percentage of barcode signal found” value was 2.32% (inactive).

Turning to `FC(F)(F)c1nnc2ccc(Cl)nn12`, the “percentage of barcode signal found” value is 20.5% (inactive).

For the molecule `CNC(=O)c1nn(C)c2c1C(C)(C)Cc1cnc(Nc3ccc(N4CCN(C)CC4)cc3)nc1-2`, the “percentage of barcode signal found” value is 64% (inactive).

For `CC1COC2(CCN(c3nc(=O)c4cc(C(F)(F)F)cc([N+](=O)[O-])c4s3)CC2)O1` (stereo not given), the “percentage of barcode signal found” value is 26.7% (inactive).

On to `COc1ccc(-c2cnc3ccc(N4CCCC4)nn23)cc1OC`, for which the “percentage of barcode signal found” value is 75.3% (inactive).

As for `COC(=O)c1c(NC(=O)c2cc3ccccc3oc2=O)sc2c1CCN(Cc1ccccc1)C2`, the “percentage of barcode signal found” value was 49.1% (inactive).

As to `Cc1cccc(Cn2ccc(NC(=O)c3ccc4c(c3)OCO4)n2)c1`, the “percentage of barcode signal found” value was 42.9% (inactive).

For the molecule `NS(=O)(=O)c1cncc(-c2ccc3nccc(-c4cn[nH]c4)c3n2)c1`, the “percentage of barcode signal found” value was 78.5% (inactive).

On to `Nc1ncc(-c2ccc(C(F)(F)F)nc2)cc1-c1ccc(C(F)(F)F)nc1`, for which the “percentage of barcode signal found” value is 1.73% (inactive).

As to `O=C(NC1=NCCS1)c1sc2cc(F)ccc2c1Cl`, the “percentage of barcode signal found” value was 5.7% (inactive).

Regarding `O=C(NC1CCCCC1)N1CCN(Cc2ccc3c(c2)OCO3)CC1`, the “percentage of barcode signal found” value was -0.671% (inactive).

As to `CN1CCN(c2nccc3nc(-c4ccc(F)c(F)c4)[nH]c23)CC1`, the “percentage of barcode signal found” value is 97.2% (active).

The same experiment, now with this note: 20 µM; gametocyte preincubation time 24 h; readout time post-feed 8 days.
`CCc1ccc([C@@H]2C[C@H](C(F)(F)F)n3ncc(C(=O)NCc4ccc(OC)cc4)c3N2)cc1`: the “percentage of barcode signal found” value is 8.67% (inactive).

In the case of `COc1cccc(-c2cc3c(Nc4cccnc4)nccc3[nH]2)c1`, the “percentage of barcode signal found” value is 29% (inactive).

As to `Cn1ccnc1CNCCS(=O)(=O)c1cccc(Nc2ccc(-c3cccc(F)c3)cn2)c1`, the “percentage of barcode signal found” value was 0.967% (inactive).

`Cc1cc(C)n(-c2ccc(NC(=O)C3CCN(Cc4cnc(C)s4)CC3)cc2)n1`: the “percentage of barcode signal found” value is 1.19% (inactive).

For the molecule `CN1CCC(NCc2cccc(-c3ccc(S(=O)(=O)NCc4ccccc4)cc3)c2)CC1`, the “percentage of barcode signal found” value is 98.6% (active).

In the case of `CC(=O)N1CCc2cc3nc(C)cc(C)c3cc21`, the “percentage of barcode signal found” value was 5.33% (inactive).

`O=C(c1ccc(F)cc1)N(CCNc1ccccc1)c1ccccc1`: the “percentage of barcode signal found” value was 7.39% (inactive).

Regarding `Clc1ccc(Cl)c(CO[C@H]2CCCC[C@@H]2n2ccnc2)c1`, the “percentage of barcode signal found” value was 19.9% (inactive).

Consider `NC(CC(=O)c1ccc(Cl)cc1Cl)C(Cl)(Cl)Cl` (stereo not given), for which the “percentage of barcode signal found” value is 86.9% (active).

Turning to `Cc1[nH]c2cc(F)cc(F)c2c(=O)c1-c1ccc(Oc2ccc(OC(F)(F)F)cc2)cc1`, the “percentage of barcode signal found” value is 78.3% (inactive).

For `CNc1cc(C)nc(C2CN(C(=O)c3n[nH]c4ccccc34)CCO2)c1` (stereo not given), the “percentage of barcode signal found” value was 35.5% (inactive).

As for `COc1ccc(-c2nn(C(C)C)c3ncnc(N)c23)cc1OC`, the “percentage of barcode signal found” value is 95.5% (active).

Turning to `COc1cccc(-c2nc3c(N4CCCC4)cccc3n2CC2CCCN2)n1` (stereo not given), the “percentage of barcode signal found” value is 68% (inactive).

For the molecule `Clc1ccc(CN2CCN(C3=NCCN3)CC2)cc1Cl`, the “percentage of barcode signal found” value was 4.45% (inactive).

Take `CC(C)(C)C(=O)N(CCCCCCN1C[C@H](O)[C@@H](O)[C@H](O)[C@H]1CO)C1CCCCCC1`: the “percentage of barcode signal found” value is 17% (inactive).

With `c1cc(C2=NCCN2)cc(-c2cc(-c3ccc(C4=NCCN4)cc3)no2)c1`, the “percentage of barcode signal found” value was 50% (inactive).

For `CCCCN(CCCC)c1c(C#N)cc(S(=O)(=O)Nc2ccccc2)cc1C#N`, the “percentage of barcode signal found” value is 10.5% (inactive).

For the molecule `COc1ccc2nc(C)cc(OCC(=O)NCc3ccccc3)c2c1`, the “percentage of barcode signal found” value is 2.14% (inactive).

Regarding `Cc1cc(NC(=O)c2ccc(Oc3ccc(Cl)cc3O)o2)no1`, the “percentage of barcode signal found” value was 33% (inactive).

In the case of `COc1ccc(CCN2CCC(NCc3cccc(N(C)C)c3)CC2)cc1`, the “percentage of barcode signal found” value was 94.9% (active).

As for `C[C@@H]1[C@H](O)[C@@H](C)/C=C/C=C/C=C/C=C/C=C/C=C/C=C/[C@H](O[C@@H]2O[C@H](C)[C@@H](O)[C@H](N)[C@@H]2O)C[C@@H]2O[C@](O)(C[C@@H](O)C[C@@H](O)[C@H](O)CC[C@@H](O)C[C@@H](O)CC(=O)O[C@H]1C)C[C@H](O)[C@H]2C(=O)O`, the “percentage of barcode signal found” value was -1.39% (inactive).
